Records with an inconclusive call do not appear. The source made the active and inactive calls. Rule for the calls, unless noted: active = hit-call score of the fitted dose curve at least 0.9, where 1 is the maximum; inactive = score below 0.9.
How the values were obtained:
[1] = biological target: Oxysterols receptor LXR-beta (Homo sapiens) (UniProt P55055); experiment: ATG_LXRb_TRANS: Attagene TRANS-FACTORIAL HepG2 Assay for human Liver X Receptor beta (LXRb) (AID 2282981; active = hit-call score of the fitted dose curve at least 0.9, where 1 is the maximum); conditions: HepG2 Attagene TRANS GAL4-LXRb reporter, mRNA
In short: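 Liver-derived HepG2 cells transfected with Gal4-responsive reporters were dosed for 24 h. Activation was scored as rise in reporter mRNA, by RT-PCR and capillary electrophoresis, above DMSO baseline.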

[2] = ATG_M_06_TRANS: Attagene TRANS-FACTORIAL HepG2 Assay for M06 Transcription Factor (Internal Marker) (AID 2282983; active = hit-call score of the fitted dose curve at least 0.9, where 1 is the maximum); conditions: HepG2 Attagene TRANS M06 internal marker reporter
In short: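 Read-out: fluorescent reporter cDNA fragments resolved by capillary electrophoresis after RT-PCR and HpaI cut. Source cells were HepG2 carrying transfected multi-reporter GAL4 constructs, dosed 24 h. Increase over DMSO control analysed.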

[3] = ATG_M_32_TRANS: Attagene TRANS-FACTORIAL HepG2 Assay for M32 Transcription Factor (Internal Marker) (AID 2282984; active = hit-call score of the fitted dose curve at least 0.9, where 1 is the maximum); conditions: HepG2 Attagene TRANS M32 internal marker reporter
In short: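 Fluorescence-detected mRNA induction, HepG2 liver cells, 24 h after dosing. Multiple GAL4-UAS reporter units introduced by transient transfection; background-control endpoint analysed for gain of signal against DMSO.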

[4] = biological target: Nuclear receptor subfamily 4 group A member 2 (Homo sapiens) (UniProt P43354); experiment: ATG_NURR1_TRANS: Attagene TRANS-FACTORIAL HepG2 Assay for human Nuclear Receptor Related Protein 1 (NURR1) (AID 2282985; active = hit-call score of the fitted dose curve at least 0.9, where 1 is the maximum); conditions: HepG2 Attagene TRANS reporter, mRNA readout
In short: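 Chimeric NR-Gal4 proteins were expressed in human HepG2 cells bearing GAL4-UAS reporter units, and induced reporter mRNA was quantified 24 h post-dosing by RT-PCR and capillary electrophoresis.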

[5] = biological target: Transcriptional activator Myb (Homo sapiens) (UniProt P10242); experiment: ATG_Myb_CIS: Attagene CIS-FACTORIAL HepG2 Assay for human Myeloblastosis (Myb) Proto-Oncogene Transcription Factor (AID 2282986); conditions: HepG2 Attagene CIS-FACTORIAL Myb reporter transcription; actives raise or lower the signal
In short: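 Multiplexed cis-reporter system in HepG2: transient transfection, 24 h treatment, mRNA readout by RT-PCR and capillary electrophoresis. Both increases and decreases are scored versus DMSO negative control.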

[6] = biological target: Nuclear respiratory factor 1 (Homo sapiens) (UniProt Q16656); experiment: ATG_NRF1_CIS: Attagene CIS-FACTORIAL HepG2 Assay for human Nuclear Respiratory Factor 1 (NRF1) Orphan Gene (AID 2282987); conditions: HepG2 NRF1 cis-element reporter, Attagene multiplex; actives raise or lower the signal
In short: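 Endogenous factor activity was captured via cis-element-driven reporter transcripts in HepG2 cells. Following 24 h chemical treatment, transcripts were quantified by RT-PCR and capillary electrophoresis.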

[7] = ATG_M_61_TRANS: Attagene TRANS-FACTORIAL HepG2 Assay for M61 Transcription Factor (Internal Marker) (AID 2282988); conditions: HepG2 Attagene TRANS M61 internal marker reporter
In short: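 Background-control reporter transcript, measured after 24 h chemical exposure of transiently transfected HepG2 cells carrying multiple GAL4-UAS reporter units. Read-out by RT-PCR with 6-FAM primer extension and capillary electrophoresis, gain of signal versus DMSO.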

[8] = biological target: Myc proto-oncogene protein (Homo sapiens) (UniProt P01106); experiment: ATG_Myc_CIS: Attagene CIS-FACTORIAL HepG2 Assay for human Myelocytomatosis (Myc) Proto-Oncogene Transcription Factor (AID 2282990); conditions: HepG2, Attagene cis-reporter transcription factor activity; actives raise or lower the signal
In short: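 Multiplexed cis-reporter transcription in HepG2 cells after 24 h chemical treatment. Reporter mRNA measured by RT-PCR and capillary electrophoresis fluorescence; activity fitted bidirectionally against DMSO control.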

[9] = ATG_NF_kB_CIS: Attagene CIS-FACTORIAL HepG2 Assay for human Nuclear Factor Kappa B (NF-kB) (AID 2282991); conditions: HepG2 Attagene cis-factorial NF-kB reporter mRNA; actives raise or lower the signal
In short: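 After 24 h compound incubation, transfected HepG2 cells yield total RNA; reporter cDNA is PCR-amplified, end-labelled with 6-FAM, HpaI-digested and analysed on a genetic analyser. Endogenous factor activity, DMSO-referenced bidirectional fit.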

[10] = ATG_NRF2_ARE_CIS: Attagene CIS-FACTORIAL HepG2 Assay for human Nuclear Factor Erythroid 2 Related Factor 2 (NFR2) response to Antioxidant Response Elements (ARE) (AID 2282992); conditions: HepG2 Attagene ARE/NRF2 reporter, transcription factor activity; actives raise or lower the signal
In short: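 Endogenous transcription factor activity in human liver HepG2 cells is tracked via a cis-element-driven reporter within a multiplexed set. mRNA induction is read by RT-PCR and capillary electrophoresis after 24 h, with DMSO as baseline.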

[11] = ATG_Oct_MLP_CIS: Attagene CIS-FACTORIAL HepG2 Assay for human Octamer-Binding Transcription Factor (Oct) (AID 2282993); conditions: HepG2 Attagene cis-factorial Oct reporter, mRNA; actives raise or lower the signal
In short: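 Read-out: reporter mRNA via RT-PCR plus capillary electrophoresis of 6-FAM-labelled fragments. Transiently transfected HepG2, 24 h exposure, endogenous TF activity on cis elements. Gain or loss of signal fitted relative to DMSO.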

[12] = biological target: Cellular tumor antigen p53 (Homo sapiens) (UniProt P04637); experiment: ATG_p53_CIS: Attagene CIS-FACTORIAL HepG2 Assay for human p53 Transcription Factor (AID 2282994); conditions: HepG2 p53 cis-element reporter, Attagene mRNA; actives raise or lower the signal
In short: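 Steps: transfect HepG2 with multiplexed cis reporter constructs; dose chemicals 24 h; extract RNA, reverse-transcribe, PCR-amplify reporter sequences; FAM-label, HpaI-digest, resolve fragments by CE. Activity fitted both directions relative to DMSO.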

[13] = biological target: Oxysterols receptor LXR-alpha (Homo sapiens) (UniProt Q13133); experiment: ATG_LXRa_TRANS: Attagene TRANS-FACTORIAL HepG2 Assay for human Liver X Receptor alpha (LXRa) (AID 2282980; active = hit-call score of the fitted dose curve at least 0.9, where 1 is the maximum); conditions: HepG2 Attagene TRANS reporter, LXRa transactivation
In short: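 Read-out: reporter transcript levels by RT-PCR plus capillary electrophoresis, fluorescence intensity. Transiently transfected HepG2, exogenous NR-GAL4 chimera, GAL4-UAS reporters; 24 h compound exposure. Activity = increase over DMSO negative control.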

[14] = ATG_NFI_CIS: Attagene CIS-FACTORIAL HepG2 Assay for human Nuclear Factor I (NFI) (AID 2282989); conditions: HepG2 cis-regulatory reporter, NFI response element transcription; actives raise or lower the signal
In short: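 Read-out: reporter mRNA via RT-PCR plus capillary electrophoresis with fluorescence detection. Transiently transfected HepG2 (endogenous TF activity on cis promoters), 24 h compound exposure; gain or loss of signal fitted against DMSO.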

[15] = biological target: Hepatocyte nuclear factor 4-alpha (Homo sapiens) (UniProt P41235); experiment: ATG_HNF4a_TRANS: Attagene TRANS-FACTORIAL HepG2 Assay for human Hepatocyte Nuclear Factor 4 alpha (HNF4a) (AID 2282982; active = hit-call score of the fitted dose curve at least 0.9, where 1 is the maximum); conditions: HepG2 HNF4a transactivation reporter, mRNA readout
In short: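 Using HepG2 liver cells transfected with GAL4-UAS reporter units, chemical-induced mRNA increases were assessed after 24 hours. Fluorescent RT-PCR fragments were separated by capillary electrophoresis and compared with DMSO negative controls.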

[16] = BSK_3C_TissueFactor: BioMAP Diversity Plus: 3C Assay for Tissue Factor Biomarker Activity (AID 2282997); conditions: BioMAP 3C HUVEC, tissue factor biomarker readout; actives raise or lower the signal
In short: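 HUVEC, 3C system, 24 h post-dose; Tissue Factor by ELISA; bidirectional fit vs DMSO baseline.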

[17] = BSK_3C_uPAR: BioMAP Diversity Plus: 3C Assay for Urokinase-type plasminogen activator receptor (uPAR) Biomarker Activity (AID 2282998); conditions: BioMAP 3C HUVEC, uPAR biomarker ELISA; actives raise or lower the signal
In short: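 HUVEC primary cells; 24 h post-dose; uPAR by ELISA; gain or loss of signal fitted bidirectionally vs DMSO baseline.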

Oxysterols receptor LXR-beta (Homo sapiens), sequence (P55055 whole entry, looked up, the tested form may be a part): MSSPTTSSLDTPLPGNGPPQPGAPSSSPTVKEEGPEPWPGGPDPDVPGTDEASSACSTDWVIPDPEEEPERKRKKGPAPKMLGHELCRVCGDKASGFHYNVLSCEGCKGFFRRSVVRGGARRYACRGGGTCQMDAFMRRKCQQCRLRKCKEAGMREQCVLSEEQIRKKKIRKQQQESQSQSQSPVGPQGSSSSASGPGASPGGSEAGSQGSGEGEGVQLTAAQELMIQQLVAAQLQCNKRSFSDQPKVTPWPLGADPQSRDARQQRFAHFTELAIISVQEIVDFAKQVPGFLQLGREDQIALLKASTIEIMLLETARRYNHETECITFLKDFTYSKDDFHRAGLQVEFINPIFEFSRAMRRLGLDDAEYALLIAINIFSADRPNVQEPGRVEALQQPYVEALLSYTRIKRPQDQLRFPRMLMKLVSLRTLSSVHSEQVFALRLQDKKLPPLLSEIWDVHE
Transcriptional activator Myb (Homo sapiens), sequence (P10242 whole entry, looked up): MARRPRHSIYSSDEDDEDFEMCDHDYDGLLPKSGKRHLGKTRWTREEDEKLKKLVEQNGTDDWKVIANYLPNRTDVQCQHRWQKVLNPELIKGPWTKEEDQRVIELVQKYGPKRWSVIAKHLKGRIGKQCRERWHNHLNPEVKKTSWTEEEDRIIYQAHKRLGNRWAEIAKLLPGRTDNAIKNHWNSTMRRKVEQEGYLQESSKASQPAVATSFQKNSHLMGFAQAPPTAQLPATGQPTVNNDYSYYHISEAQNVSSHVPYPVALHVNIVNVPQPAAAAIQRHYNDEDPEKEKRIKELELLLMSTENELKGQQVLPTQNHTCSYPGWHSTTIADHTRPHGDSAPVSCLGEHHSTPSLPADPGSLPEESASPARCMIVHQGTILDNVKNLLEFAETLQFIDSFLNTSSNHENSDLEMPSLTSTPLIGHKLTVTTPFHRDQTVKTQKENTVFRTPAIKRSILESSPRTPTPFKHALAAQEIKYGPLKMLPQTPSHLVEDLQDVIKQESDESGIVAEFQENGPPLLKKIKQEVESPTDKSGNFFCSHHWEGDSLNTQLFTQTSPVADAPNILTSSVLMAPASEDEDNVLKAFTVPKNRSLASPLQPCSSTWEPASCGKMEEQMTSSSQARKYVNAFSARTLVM
Nuclear respiratory factor 1 (Homo sapiens), sequence (Q16656 whole entry, looked up): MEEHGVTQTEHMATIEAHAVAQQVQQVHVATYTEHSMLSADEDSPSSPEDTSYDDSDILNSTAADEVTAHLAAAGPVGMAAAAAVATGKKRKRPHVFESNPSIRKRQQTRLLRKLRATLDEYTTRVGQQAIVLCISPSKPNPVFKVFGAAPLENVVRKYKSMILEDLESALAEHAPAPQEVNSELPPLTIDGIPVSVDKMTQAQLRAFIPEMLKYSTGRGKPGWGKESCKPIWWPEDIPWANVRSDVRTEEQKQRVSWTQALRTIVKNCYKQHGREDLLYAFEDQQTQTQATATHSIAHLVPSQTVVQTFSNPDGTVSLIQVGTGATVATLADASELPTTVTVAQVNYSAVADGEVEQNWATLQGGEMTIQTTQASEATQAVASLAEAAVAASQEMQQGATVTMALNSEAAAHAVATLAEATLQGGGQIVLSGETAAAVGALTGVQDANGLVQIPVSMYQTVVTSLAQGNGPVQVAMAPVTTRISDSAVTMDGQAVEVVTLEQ
Nuclear receptor subfamily 4 group A member 2 (Homo sapiens), sequence (P43354 whole entry, looked up, the tested form may be a part): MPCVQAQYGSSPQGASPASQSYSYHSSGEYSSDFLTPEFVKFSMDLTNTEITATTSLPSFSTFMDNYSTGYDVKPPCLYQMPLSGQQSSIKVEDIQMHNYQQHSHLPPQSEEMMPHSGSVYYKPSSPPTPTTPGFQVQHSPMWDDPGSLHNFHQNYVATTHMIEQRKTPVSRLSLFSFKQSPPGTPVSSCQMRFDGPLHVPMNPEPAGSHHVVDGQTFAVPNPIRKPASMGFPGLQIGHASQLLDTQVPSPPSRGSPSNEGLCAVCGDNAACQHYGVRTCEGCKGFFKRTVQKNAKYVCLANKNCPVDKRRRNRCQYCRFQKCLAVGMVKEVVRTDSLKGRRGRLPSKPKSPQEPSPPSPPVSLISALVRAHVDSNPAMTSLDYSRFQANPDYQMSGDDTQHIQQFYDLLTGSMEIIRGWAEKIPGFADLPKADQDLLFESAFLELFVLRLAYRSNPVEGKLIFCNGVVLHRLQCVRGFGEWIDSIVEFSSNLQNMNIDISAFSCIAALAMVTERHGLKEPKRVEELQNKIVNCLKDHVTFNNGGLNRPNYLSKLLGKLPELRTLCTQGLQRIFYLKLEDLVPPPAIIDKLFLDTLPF
Cellular tumor antigen p53 (Homo sapiens), sequence (P04637 whole entry, looked up, the tested form may be a part): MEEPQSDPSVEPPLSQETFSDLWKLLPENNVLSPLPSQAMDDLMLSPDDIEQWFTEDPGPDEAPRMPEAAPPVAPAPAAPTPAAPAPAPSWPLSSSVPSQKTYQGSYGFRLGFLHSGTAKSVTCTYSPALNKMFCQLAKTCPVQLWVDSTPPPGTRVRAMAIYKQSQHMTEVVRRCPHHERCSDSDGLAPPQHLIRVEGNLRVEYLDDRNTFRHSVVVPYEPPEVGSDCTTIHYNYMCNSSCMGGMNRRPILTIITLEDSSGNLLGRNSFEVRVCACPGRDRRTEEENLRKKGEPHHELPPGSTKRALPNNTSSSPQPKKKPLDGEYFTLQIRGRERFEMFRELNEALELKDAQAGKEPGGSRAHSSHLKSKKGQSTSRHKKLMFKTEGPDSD
Oxysterols receptor LXR-alpha (Homo sapiens), sequence (Q13133 whole entry, looked up, the tested form may be a part): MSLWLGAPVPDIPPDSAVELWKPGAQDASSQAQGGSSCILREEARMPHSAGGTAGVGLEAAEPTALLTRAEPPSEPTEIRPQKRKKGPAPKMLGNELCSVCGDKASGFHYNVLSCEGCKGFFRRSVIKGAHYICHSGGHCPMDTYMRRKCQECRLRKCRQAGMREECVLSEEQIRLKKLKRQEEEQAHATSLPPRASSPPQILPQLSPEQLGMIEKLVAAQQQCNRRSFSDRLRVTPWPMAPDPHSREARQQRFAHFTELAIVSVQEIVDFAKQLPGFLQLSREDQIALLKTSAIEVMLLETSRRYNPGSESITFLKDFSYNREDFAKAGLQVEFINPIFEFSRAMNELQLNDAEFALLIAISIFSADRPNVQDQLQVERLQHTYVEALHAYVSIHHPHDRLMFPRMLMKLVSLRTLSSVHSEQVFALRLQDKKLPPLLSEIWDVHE
Myc proto-oncogene protein (Homo sapiens), sequence (P01106 whole entry, looked up): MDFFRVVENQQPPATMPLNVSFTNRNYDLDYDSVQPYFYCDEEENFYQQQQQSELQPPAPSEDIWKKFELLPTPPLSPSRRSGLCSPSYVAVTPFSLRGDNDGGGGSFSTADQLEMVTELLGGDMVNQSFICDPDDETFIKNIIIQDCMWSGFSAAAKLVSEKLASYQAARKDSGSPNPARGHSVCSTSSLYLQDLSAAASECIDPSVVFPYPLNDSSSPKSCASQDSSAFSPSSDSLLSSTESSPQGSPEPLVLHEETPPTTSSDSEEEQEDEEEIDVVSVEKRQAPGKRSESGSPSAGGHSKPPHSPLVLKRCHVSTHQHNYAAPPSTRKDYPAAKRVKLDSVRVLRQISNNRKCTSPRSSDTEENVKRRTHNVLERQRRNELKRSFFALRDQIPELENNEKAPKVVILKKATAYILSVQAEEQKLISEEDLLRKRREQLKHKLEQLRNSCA
Hepatocyte nuclear factor 4-alpha (Homo sapiens), sequence (P41235 whole entry, looked up, the tested form may be a part): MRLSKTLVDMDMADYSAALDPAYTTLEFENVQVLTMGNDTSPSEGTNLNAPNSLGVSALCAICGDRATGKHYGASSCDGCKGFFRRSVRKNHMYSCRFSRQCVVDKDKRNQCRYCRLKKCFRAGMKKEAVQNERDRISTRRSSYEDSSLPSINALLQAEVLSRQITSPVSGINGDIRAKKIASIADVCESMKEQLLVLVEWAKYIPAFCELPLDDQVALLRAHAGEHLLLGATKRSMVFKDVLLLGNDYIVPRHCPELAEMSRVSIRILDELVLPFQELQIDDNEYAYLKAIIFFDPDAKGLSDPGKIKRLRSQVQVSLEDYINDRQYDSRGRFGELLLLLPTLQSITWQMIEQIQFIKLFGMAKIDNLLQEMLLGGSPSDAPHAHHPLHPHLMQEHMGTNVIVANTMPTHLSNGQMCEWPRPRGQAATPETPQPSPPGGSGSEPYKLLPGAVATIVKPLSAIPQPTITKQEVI

CCC[CH2][Sn]([CH2]CCC)([CH2]CCC)[O]C(=O)c1ccccc1
outcome [1]: inactive | AC50 [2]: 0.703 µM (active) | outcome [3]: inactive | AC50 [4]: 0.0161 µM (active) | outcome [5]: inactive | outcome [6]: inactive | outcome [7]: inactive | outcome [8]: inactive | outcome [9]: inactive | AC50 [10]: 0.188 µM (active) | outcome [11]: inactive | outcome [12]: inactive

CC1CN1P(=O)(N1CC1C)N1CC1C (stereo unspecified)
outcome [13]: inactive | outcome [2]: inactive | outcome [5]: inactive | outcome [14]: inactive | outcome [8]: inactive | outcome [9]: inactive | outcome [10]: inactive | outcome [11]: inactive

O=C(NCO)NCO
outcome [1]: inactive | outcome [15]: inactive | outcome [2]: inactive | outcome [5]: inactive | outcome [6]: inactive | outcome [14]: inactive | outcome [8]: inactive | outcome [9]: inactive | outcome [10]: inactive | outcome [11]: inactive | outcome [12]: inactive

O=C(CCl)CCl
outcome [2]: inactive | outcome [4]: inactive | outcome [5]: inactive | outcome [14]: inactive | outcome [8]: inactive | AC50 [9]: 33.4 µM (active) | AC50 [10]: 8.44 µM (active) | AC50 [11]: 26.1 µM (active) | AC50 [12]: 58.6 µM (active)

C1CCC(NC2CCCCC2)CC1
outcome [13]: inactive | outcome [3]: inactive | outcome [5]: inactive | outcome [6]: inactive | outcome [14]: inactive | outcome [8]: inactive | outcome [10]: inactive | outcome [11]: inactive

CC(=[OH+])/C=C(/C)[O-].CC(=[OH+])/C=C(/C)[O-].CC(=[OH+])/C=C(/C)[O-].[Al]
outcome [1]: inactive | outcome [2]: inactive | outcome [4]: inactive | outcome [5]: inactive | outcome [8]: inactive | outcome [9]: inactive | outcome [10]: inactive | outcome [11]: inactive | outcome [12]: inactive

C[C@H]1CCCC(=O)CCC/C=C/c2cc(O)cc(O)c2C(=O)O1
outcome [13]: inactive | outcome [2]: inactive | outcome [4]: inactive | outcome [5]: inactive | AC50 [6]: 39.4 µM (active) | outcome [14]: inactive | outcome [8]: inactive | outcome [9]: inactive | AC50 [11]: 10.7 µM (active) | outcome [12]: inactive

Cc1ccc2ccccc2c1C
outcome [1]: inactive | outcome [3]: inactive | outcome [5]: inactive | outcome [8]: inactive | outcome [11]: inactive

NNC(=S)NN
outcome [1]: inactive | outcome [2]: inactive | outcome [3]: inactive | outcome [5]: inactive | outcome [6]: inactive | outcome [14]: inactive | outcome [8]: inactive | outcome [9]: inactive | outcome [10]: inactive | outcome [11]: inactive

Cl/C=C/Cl
outcome [1]: inactive | outcome [15]: inactive | outcome [2]: inactive | outcome [5]: inactive | outcome [6]: inactive | outcome [14]: inactive | outcome [8]: inactive | outcome [9]: inactive | outcome [10]: inactive | outcome [11]: inactive

COc1cc2c(cc1OC)[C@@]13CCN4CC5=CCO[C@H]6CC(=O)N2[C@H]1[C@H]6[C@H]5C[C@H]43
outcome [3]: inactive | outcome [5]: inactive | outcome [6]: inactive | outcome [14]: inactive | outcome [8]: inactive | outcome [9]: inactive | outcome [10]: inactive | outcome [11]: inactive | outcome [12]: inactive

Cn1sc(Cl)cc1=O
outcome [2]: inactive | outcome [3]: inactive | outcome [5]: inactive | outcome [6]: inactive | outcome [14]: inactive | outcome [8]: inactive | AC50 [9]: 139 µM (active) | AC50 [10]: 135 µM (active) | outcome [11]: inactive | AC50 [16]: 16.2 µM (active) | outcome [17]: inactive

CC(C)c1cccc(C(C)C)c1O
outcome [1]: inactive | outcome [2]: inactive | outcome [3]: inactive | outcome [4]: inactive | outcome [5]: inactive | outcome [6]: inactive | outcome [14]: inactive | outcome [8]: inactive | outcome [9]: inactive | outcome [10]: inactive | outcome [11]: inactive | outcome [12]: inactive

CC1(C)Cc2cccc(O)c2O1
outcome [13]: inactive | outcome [2]: inactive | outcome [4]: inactive | outcome [5]: inactive | outcome [14]: inactive | outcome [8]: inactive | outcome [10]: inactive | outcome [11]: inactive | outcome [16]: inactive | outcome [17]: inactive

O=C(O)CCC(F)(C(F)(F)F)C(F)(F)F
outcome [16]: inactive | outcome [17]: inactive

Cc1ccccc1N
outcome [1]: inactive | outcome [3]: inactive | outcome [4]: inactive | outcome [5]: inactive | outcome [6]: inactive | outcome [8]: inactive | outcome [9]: inactive | outcome [10]: inactive | outcome [11]: inactive | outcome [12]: inactive | outcome [16]: inactive | outcome [17]: inactive

C=CCc1ccc(OC)cc1
outcome [13]: inactive | outcome [2]: inactive | outcome [3]: inactive | outcome [4]: inactive | outcome [5]: inactive | outcome [6]: inactive | outcome [14]: inactive | outcome [8]: inactive | outcome [9]: inactive | outcome [10]: inactive | outcome [11]: inactive

CCOC(=O)CP(=O)(OCC)OCC
outcome [13]: inactive | outcome [15]: inactive | outcome [3]: inactive | outcome [4]: inactive | outcome [5]: inactive | outcome [6]: inactive | outcome [14]: inactive | outcome [8]: inactive | outcome [9]: inactive | outcome [10]: inactive | outcome [11]: inactive | outcome [12]: inactive

C[C@H]1O[C@@H](O[C@H]2[C@@H](O)C[C@H](O[C@H]3[C@@H](O)C[C@H](O[C@H]4CC[C@@]5(C)[C@H](CC[C@@H]6[C@@H]5CC[C@]5(C)[C@@H](C7=CC(=O)OC7)CC[C@]65O)C4)O[C@@H]3C)O[C@@H]2C)C[C@H](O)[C@@H]1O
outcome [1]: inactive | outcome [15]: inactive | outcome [2]: inactive | outcome [4]: inactive | AC50 [5]: 0.0564 µM (active) | outcome [6]: inactive | AC50 [14]: 0.171 µM (active) | AC50 [8]: 23.9 µM (active) | outcome [9]: inactive | AC50 [11]: 0.592 µM (active)
